Unmarked numbers belong to inactive results. Records with an inconclusive call do not appear. Entries that show only a call come without a potency. The source made the active and inactive calls. Unless noted, the call rests on the fitted dose curve.
Key:
[1] = Nuclear factor erythroid 2-related factor 2/antioxidant responsive element (Nrf2/ARE) small molecule agonists: qHTS cell viability counter screen in human keratinocytes (AID 1919968; active means well fitted curve in the direction sought with a large enough effect in the repeat runs; an effect the other way counts as inactive or inconclusive; further: nearly all actives have a fitted effect of over 55% in size)
In short: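 HaCaT ARE reporter line, 1,500 cells/well; 5 h settle, 37 C/5% CO2; cpd in DMSO pinned; 23 h exposure; CellTiter-Fluor, 1 h; fluorescence.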

[2] = biological target: Gonadotropin-releasing hormone receptor (Homo sapiens) (UniProt P30968); experiment: Human gonadotropin-releasing hormone receptor (GnRHR) small molecule agonists, calcium flux assay in GnRHR-HEK293 cells (AID 1920063); further: nearly all actives have a fitted effect of over 35% in size
Chain of Gonadotropin-releasing hormone receptor (Homo sapiens) (P30968 whole entry, looked up): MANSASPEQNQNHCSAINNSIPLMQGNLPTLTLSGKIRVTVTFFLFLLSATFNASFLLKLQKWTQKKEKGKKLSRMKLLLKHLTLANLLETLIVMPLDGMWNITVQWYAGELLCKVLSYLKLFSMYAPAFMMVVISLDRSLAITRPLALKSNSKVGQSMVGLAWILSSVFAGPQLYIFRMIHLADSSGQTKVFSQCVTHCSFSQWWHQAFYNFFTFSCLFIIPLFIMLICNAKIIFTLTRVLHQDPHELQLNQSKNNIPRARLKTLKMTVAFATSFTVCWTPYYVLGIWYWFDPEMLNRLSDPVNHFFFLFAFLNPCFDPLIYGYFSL
In short: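 GnRHR-HEK293, 1500 cells/well, 18 h 37 C/5% CO2; Ca dye 1 h 37 C; cpd pinned (DMSO), agonist mode; kinetic FL 480/540, 3 min, 1 s reads; 15 conc, n=3.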

[3] = biological target: KiSS-1 receptor (Homo sapiens) (UniProt Q969F8); experiment: Human kisspeptin (KISS1R) small molecule agonists, calcium flux assay in KISS1R-HEK293 cells (AID 1920064; active means well fitted curve in the direction sought with a large enough effect in the repeat runs; an effect the other way counts as inactive or inconclusive)
Chain of KiSS-1 receptor (Homo sapiens) (Q969F8 whole entry, looked up): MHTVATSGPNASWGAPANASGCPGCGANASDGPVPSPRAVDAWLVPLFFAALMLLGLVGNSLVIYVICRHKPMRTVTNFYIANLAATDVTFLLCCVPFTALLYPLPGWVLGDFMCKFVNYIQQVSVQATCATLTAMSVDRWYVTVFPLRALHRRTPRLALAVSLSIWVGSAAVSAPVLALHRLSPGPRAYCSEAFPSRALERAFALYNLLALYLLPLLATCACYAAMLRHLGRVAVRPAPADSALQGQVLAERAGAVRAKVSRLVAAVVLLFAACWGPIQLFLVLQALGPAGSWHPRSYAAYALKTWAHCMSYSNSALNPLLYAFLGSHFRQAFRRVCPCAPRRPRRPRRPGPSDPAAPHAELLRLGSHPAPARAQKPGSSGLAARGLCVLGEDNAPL
In short: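 Stable human KISS1R HEK293 line; 18 h plating, 37 C/5% CO2; calcium dye 1 h 37 C; compound pin transfer; kinetic fluorescence Ex/Em 480/540, 3 min.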

[4] = G protein-coupled receptor (GPCR) small molecule agonists, calcium flux assay: HEK293 wild type cell line counter screen (AID 1920065)
In short: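 Kinetic fluorescence at Ex/Em 480/540, recorded every second over 3 min, served as the read-out after compound addition. Each compound was tested at 15 concentrations in triplicate on cells pre-loaded with calcium dye for 1 h.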

[5] = p53 small molecule agonists, cell-based qHTS assay with human liver microsomes (AID 1963577)
In short: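 Fluorescence of the beta-lactamase reporter in p53RE-bla cells, detected with LiveBLAzer substrate (2 h, room temperature, dark), served as the read-out after 16 h compound exposure at 37 C with human liver microsomes and NADPH, each 0.5 mg/mL final.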

[6] = p53 small molecule agonists, cell-based qHTS assay with rat liver microsomes (AID 1963578)
In short: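 Cells carrying a p53 response element–beta-lactamase reporter were plated and rested 5 h, then dosed with compound in DMSO plus rat liver microsomes and NADPH, each at 0.5 mg/mL final. After 16 h at 37 C, LiveBLAzer substrate was added for 2 h.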

[7] = p53 small molecule agonists, cell-based qHTS assay with human liver microsomes: qHTS cell viability counter screen (AID 1963579); further: nearly all actives have a fitted effect of over 45% in size; further: potency means the concentration at half of the fitted maximal effect
In short: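 Cytotoxicity counter screen: p53RE-bla, 4,000 cells/well; 5 h settle, 37 C/5% CO2; cpd + HLM 0.5 mg/mL + NADPH 0.5 mg/mL (final); 16 h, 37 C; CellTiter-Glo, 30 min RT, luminescence.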

[8] = p53 small molecule agonists, cell-based qHTS assay with rat liver microsomes: qHTS cell viability counter screen (AID 1963580); further: nearly all actives have a fitted effect of over 45% in size
In short: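 p53RE-bla HCT-116 cells were exposed 16 h at 37 C to compounds with rat liver microsomes (0.5 mg/mL) and NADPH (0.5 mg/mL). Viability was measured in the same wells as ATP content by CellTiter-Glo luminescence.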

[9] = p53 small molecule agonists, cell-based qHTS assay: qHTS cell viability counter screen (AID 1963581); further: nearly all actives have a fitted effect of over 45% in size
In short: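 HCT-116 p53RE-bla cells, 4,000/well, plated 5 h before compound pin transfer; 16 h at 37 C; bla substrate 2 h RT; then CellTiter-Glo, 30 min RT, luminescence.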

[10] = p53 small molecule agonists, cell-based qHTS assay (AID 1963582; active means well fitted activation curve with a large enough effect in the signal ratio in the repeat runs, not every such curve was filed as active; the % refers to the signal ratio)
In short: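 Reporter line: p53RE-bla. Pre-incubation 5 h, 37 C, 5% CO2; compound (DMSO, pin tool) 16 h, 37 C; B/G FRET substrate 2 h RT; fluorescence intensity read.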

[11] = biological target: 5-hydroxytryptamine receptor 2A (Homo sapiens) (UniProt P28223); experiment: 5-hydroxytryptamine receptor 2A (HTR2A) small molecule antagonists, cell-based qHTS assay (AID 1963586); further: nearly all actives have a fitted effect of over 45% in size
Chain of 5-hydroxytryptamine receptor 2A (Homo sapiens) (P28223 whole entry, looked up): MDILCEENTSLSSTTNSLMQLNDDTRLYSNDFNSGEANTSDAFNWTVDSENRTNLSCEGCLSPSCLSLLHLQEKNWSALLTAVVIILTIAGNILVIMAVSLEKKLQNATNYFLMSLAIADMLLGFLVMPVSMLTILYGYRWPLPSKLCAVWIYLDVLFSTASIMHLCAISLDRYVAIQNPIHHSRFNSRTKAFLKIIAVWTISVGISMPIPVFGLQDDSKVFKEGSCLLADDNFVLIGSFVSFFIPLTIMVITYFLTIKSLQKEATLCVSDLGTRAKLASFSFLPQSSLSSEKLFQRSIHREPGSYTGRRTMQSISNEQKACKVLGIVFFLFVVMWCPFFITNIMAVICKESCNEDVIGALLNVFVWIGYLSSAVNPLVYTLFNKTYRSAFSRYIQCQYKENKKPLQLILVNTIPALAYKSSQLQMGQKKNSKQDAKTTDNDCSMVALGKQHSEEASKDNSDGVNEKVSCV
In short: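 Antagonist-mode intracellular calcium assay: DOI (4 nM) added after 5 min compound pre-incubation at room temperature to dye-loaded HTR2A-CHO cells. Fluorescence followed for 3 min, sampled every second.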

[12] = biological target: 5-hydroxytryptamine receptor 2A (Homo sapiens) (UniProt P28223); experiment: 5-hydroxytryptamine receptor 2A (HTR2A) small molecule agonists, cell-based qHTS assay (AID 1963587); further: nearly all actives have a fitted effect of over 30% in size
In short: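 CHO cells stably expressing human HTR2A, plated 18 h, loaded with calcium dye 1 h at 37 C. Agonist mode: compounds added and intracellular calcium fluorescence recorded kinetically for 2 min at 1 sec intervals.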

[13] = biological target: Muscarinic acetylcholine receptor M1 (Homo sapiens) (UniProt P11229); experiment: Cholinergic receptor muscarinic 1 (CHRM1) small molecule antagonists, cell-based qHTS assay (AID 1963588); further: nearly all actives have a fitted effect of over 40% in size
Chain of Muscarinic acetylcholine receptor M1 (Homo sapiens) (P11229 whole entry, looked up): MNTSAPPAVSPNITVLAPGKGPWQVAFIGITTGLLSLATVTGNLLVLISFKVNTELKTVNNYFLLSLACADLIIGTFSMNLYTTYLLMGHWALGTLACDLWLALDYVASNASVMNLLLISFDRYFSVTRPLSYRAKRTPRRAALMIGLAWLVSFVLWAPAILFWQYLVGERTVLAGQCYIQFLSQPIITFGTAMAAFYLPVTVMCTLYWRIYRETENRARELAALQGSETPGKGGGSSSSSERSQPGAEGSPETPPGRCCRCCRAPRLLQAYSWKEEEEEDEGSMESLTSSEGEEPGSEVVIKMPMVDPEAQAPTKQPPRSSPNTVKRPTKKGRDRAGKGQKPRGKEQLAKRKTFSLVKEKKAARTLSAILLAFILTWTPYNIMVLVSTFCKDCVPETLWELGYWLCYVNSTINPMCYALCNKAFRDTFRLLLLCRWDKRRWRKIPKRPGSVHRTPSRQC
In short: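 CHRM1-CHO calcium-flux assay, antagonist mode. Cells were seeded 18 h, dye-loaded 1 h at 37 C and given compound for 5 min at RT, then acetylcholine was added at 50nM. FDSS fluorescence was read 3 min; 15 concentrations, three runs.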

[14] = biological target: Muscarinic acetylcholine receptor M1 (Homo sapiens) (UniProt P11229); experiment: Cholinergic receptor muscarinic 1 (CHRM1) small molecule agonists, cell-based qHTS assay (AID 1963589); further: nearly all actives have a fitted effect of over 35% in size
In short: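 Human M1 in stable CHO line; 18 h plating, 1 h dye load 37 C; cpd added (agonist mode); Ca2+ fluorescence kinetic read, 1 s intervals; 15 conc, 3 runs.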

[15] = cAMP Responsive Elements (CRE) small molecule antagonists, cell-based qHTS assay (AID 1963591; active means well fitted inhibition curve with a large enough effect in the signal ratio in the repeat runs, not every such curve was filed as active; the % refers to the signal ratio)
In short: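 Beta-lactamase reporter read by FRET substrate (LiveBLAzer B/G) after 2 h at room temperature. CRE-bla HEK293T cells had received compound plus 0.25 uM (final) NKH477 for 3 h at 37 °C.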

[16] = biological target: Beta-2 adrenergic receptor (Homo sapiens) (UniProt P07550); experiment: Adrenergic beta2 receptor (ADRB2) small molecule antagonists, cell-based qHTS assay (AID 1963592); further: series mostly up to about 92 µM; nearly all actives have a fitted effect of over 50% in size
Chain of Beta-2 adrenergic receptor (Homo sapiens) (P07550 whole entry, looked up): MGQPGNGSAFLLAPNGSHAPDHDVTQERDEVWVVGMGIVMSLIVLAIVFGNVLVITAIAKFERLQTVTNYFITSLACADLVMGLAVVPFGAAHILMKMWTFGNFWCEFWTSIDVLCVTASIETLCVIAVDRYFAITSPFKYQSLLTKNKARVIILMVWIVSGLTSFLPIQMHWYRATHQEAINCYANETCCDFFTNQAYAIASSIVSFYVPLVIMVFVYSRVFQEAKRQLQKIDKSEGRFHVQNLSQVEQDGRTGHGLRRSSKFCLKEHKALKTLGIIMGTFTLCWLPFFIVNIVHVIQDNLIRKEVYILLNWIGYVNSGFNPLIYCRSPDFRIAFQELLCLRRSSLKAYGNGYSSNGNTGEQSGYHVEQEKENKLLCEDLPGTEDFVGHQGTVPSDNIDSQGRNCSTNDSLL
In short: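 Cells (CHO, stable ADRB2 overexpression) incubated 18-20hr at 37C; compounds added from DMSO; agonist mix (1nM isoproterenol, 100uM IBMX, 25uM Ro-20-1724) added; 0.5hr RT; d2-cAMP and anti-cAMP-cryptate added; 1hr RT; 665/615 nm read.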

[17] = biological target: Beta-2 adrenergic receptor (Homo sapiens) (UniProt P07550); experiment: Adrenergic beta2 receptor (ADRB2) small molecule agonists, cell-based qHTS assay (AID 1963593);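 further: CHO cells stably overexpressing human ADRB2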
In short: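 CHO cells stably over-expressing ADRB2 were plated overnight at 37C, then dosed with compounds plus a stimulation mix containing 100uM IBMX and 25uM Ro-20-1724 for 0.5hr at room temperature. cAMP was measured by HTRF competition, 1hr.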

[18] = biological target: D(2) dopamine receptor (Homo sapiens) (UniProt P14416); experiment: Dopamine D2 receptor (DRD2) small molecule agonists, cell-based qHTS assay (AID 1963594); further: nearly all actives have a fitted effect of over 35% in size
Chain of D(2) dopamine receptor (Homo sapiens) (P14416 whole entry, looked up): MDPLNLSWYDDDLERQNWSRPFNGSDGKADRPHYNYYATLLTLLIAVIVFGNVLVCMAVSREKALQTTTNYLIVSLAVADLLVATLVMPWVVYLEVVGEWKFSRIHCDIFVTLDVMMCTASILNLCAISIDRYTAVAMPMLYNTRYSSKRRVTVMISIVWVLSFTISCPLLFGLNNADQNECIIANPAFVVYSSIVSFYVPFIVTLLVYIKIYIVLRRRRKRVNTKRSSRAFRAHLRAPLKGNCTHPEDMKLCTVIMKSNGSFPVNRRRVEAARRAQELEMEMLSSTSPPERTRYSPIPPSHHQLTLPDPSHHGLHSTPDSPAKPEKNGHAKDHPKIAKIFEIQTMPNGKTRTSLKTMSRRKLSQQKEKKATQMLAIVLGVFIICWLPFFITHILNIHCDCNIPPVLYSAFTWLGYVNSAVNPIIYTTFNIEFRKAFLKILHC
In short: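 HEK293 cells stably expressing human DRD2, pre-treated with PDE inhibitor Ro20-1724 (0.1 mM final) and compound 10 min at room temperature, then stimulated with NKH477 (200nM […]) for 30 min. cAMP read by HTRF (665/620 nm).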

[19] = biological target: D(2) dopamine receptor (Homo sapiens) (UniProt P14416); experiment: Dopamine D2 receptor (DRD2) small molecule antagonists, cell-based qHTS assay (AID 1963595; active means well fitted inhibition curve with a large enough effect in the signal ratio in the repeat runs, with a control signal flat; the % refers to the signal ratio)
In short: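 Stable D2 receptor HEK293 line, 24 h after seeding. Compound preincubated 10 min, then quinpirole (12 nM) with forskolin analogue NKH477 (200 nM), 30 min, room temperature. Detection by time-resolved FRET of cAMP.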

[20] = cAMP Responsive Elements (CRE) small molecule agonists, cell-based qHTS assay (AID 1963590)
In short: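 HEK 293T CRE-bla, 2,000 cells/well, 18 h preincubation 37 C/5% CO2; cpds (DMSO) pinned, 3 h; LiveBLAzer B/G FRET substrate, 2 h RT.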

SMILES	Potency [1]	Potency [2]	Potency [3]	Potency [4]	Potency [5]	Potency [6]	Potency [7]	Potency [8]	Potency [9]	Potency [10]	Potency [11]	Potency [12]	Potency [13]	Potency [14]	Potency [15]	Potency [16]	Potency [17]	Potency [18]	Potency [19]	Potency [20]
O=C1c2ccccc2C(=O)c2c(O)ccc(O)c21	inactive	inactive	inactive	inactive	inactive	inactive	inactive	inactive	inactive	inactive	inactive	inactive	inactive	inactive	inactive	inactive	inactive	inactive	inactive	–
CC(C)NC(=O)c1ccc(C=O)cc1	inactive	inactive	inactive	inactive	inactive	inactive	inactive	inactive	inactive	inactive	inactive	inactive	inactive	inactive	–	–	–	inactive	inactive	inactive
S=c1nccc[nH]1	inactive	inactive	inactive	inactive	inactive	inactive	inactive	inactive	inactive	inactive	inactive	inactive	inactive	inactive	inactive	inactive	–	inactive	inactive	inactive
SCCc1cnccn1	inactive	inactive	inactive	inactive	inactive	inactive	inactive	inactive	inactive	inactive	inactive	inactive	inactive	inactive	–	inactive	–	inactive	inactive	inactive
CC(=O)CCc1ccc(OC(C)=O)cc1	inactive	inactive	inactive	inactive	inactive	inactive	inactive	inactive	inactive	inactive	inactive	inactive	inactive	inactive	inactive	inactive	–	inactive	inactive	inactive
CCCCOC(=O)CC#N	inactive	inactive	inactive	inactive	inactive	inactive	17 µM (active)	inactive	inactive	inactive	inactive	inactive	inactive	inactive	–	inactive	inactive	inactive	inactive	inactive
c1ccc(-c2ccccn2)nc1	inactive	inactive	inactive	inactive	inactive	inactive	inactive	inactive	inactive	inactive	inactive	inactive	inactive	inactive	inactive	inactive	inactive	inactive	inactive	inactive
NC(=O)CCCCC1CCSS1 (centres undefined)	inactive	inactive	inactive	inactive	inactive	inactive	inactive	inactive	inactive	inactive	inactive	inactive	inactive	inactive	inactive	inactive	–	inactive	inactive	inactive
O=C1CCCC(=O)O1	inactive	inactive	inactive	inactive	inactive	inactive	inactive	inactive	inactive	inactive	inactive	inactive	inactive	inactive	–	inactive	–	inactive	inactive	inactive
CCC(C)(CN(C)C)OC(=O)c1ccccc1 (centres undefined)	inactive	inactive	inactive	inactive	inactive	inactive	inactive	inactive	inactive	inactive	inactive	inactive	inactive	inactive	inactive	inactive	inactive	inactive	inactive	inactive
CCCC(=O)OC	inactive	inactive	inactive	inactive	inactive	inactive	inactive	inactive	inactive	inactive	inactive	inactive	inactive	inactive	inactive	inactive	–	inactive	inactive	inactive
COc1cccc(N)c1	inactive	inactive	inactive	inactive	inactive	inactive	inactive	inactive	inactive	inactive	inactive	inactive	inactive	inactive	inactive	inactive	–	inactive	inactive	inactive
CN1CCCN=C1/C=C/c1cccs1	inactive	inactive	inactive	inactive	inactive	inactive	inactive	inactive	inactive	inactive	inactive	inactive	inactive	inactive	inactive	–	inactive	inactive	inactive	inactive
C=Cc1ccc(OC(C)=O)cc1	inactive	inactive	inactive	inactive	inactive	inactive	inactive	inactive	inactive	inactive	inactive	inactive	inactive	inactive	inactive	inactive	inactive	–	inactive	inactive

Source: PubChem BioAssay (Tox21)
